Source: the supplement of paper PMC6555819

Assays:
Assay in all cases: PBM binding z-score (relative to random genomic background probes); higher = stronger binding; sequences stand for … in GC…GCGATTGACAGCGTAGAATGAAGG
[1] = tested on: FXR:RXRa (NR concentration 270 nM, RXRa partner concentration 90 nM)
In short: (§1)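 Ligand-free nuclear receptor dimers were bound for 1 h to custom Agilent 4×180K protein-binding microarrays. Detection used antibodies against each partner (one per run). Binding z-scores rest on regression-normalized fluorescence, with random background probes as the reference.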

[2] = tested on: LXRa:RXRa (NR concentration 270 nM, RXRa partner concentration 90 nM)
In short: as §1

[3] = tested on: LXRa homodimer (NR concentration 270 nM)
In short: as §1

[4] = tested on: LXRb:RXRa (NR concentration 270 nM, RXRa partner concentration 90 nM)
In short: as §1

[5] = tested on: LXRb homodimer (NR concentration 270 nM)
In short: as §1

[6] = tested on: PPARa:RXRa (NR concentration 270 nM, RXRa partner concentration 90 nM)
In short: as §1

[7] = tested on: PPARg:RXRa (NR concentration 180 nM, RXRa partner concentration 90 nM)
In short: as §1

[8] = tested on: PPARg:RXRa 270nM:90nM, anti-RXR (NR concentration 270 nM, RXRa partner concentration 90 nM)
In short: as §1

[9] = tested on: PPARg:RXRa 30nM:10nM, anti-RXR (NR concentration 30 nM, RXRa partner concentration 10 nM)
In short: as §1

[10] = tested on: PPARg:RXRa 90nM:30nM, anti-RXR (NR concentration 90 nM, RXRa partner concentration 30 nM)
In short: as §1

[11] = tested on: PPARg:RXRa DBDmut IVT, anti-RXR (DBD mutation: RXRa K156A/R161A, NR concentration 270 nM, RXRa partner concentration 90 nM)
In short: as §1

[12] = tested on: PPARg:RXRa IVT, anti-PPARg (NR concentration 270 nM, RXRa partner concentration 90 nM)
In short: as §1

[13] = tested on: PPARg DBDmut:RXRa IVT, anti-PPARg (DBD mutation: PPARg1 K132A/R137A, NR concentration 270 nM, RXRa partner concentration 90 nM)
In short: as §1

[14] = tested on: PPARg DBDmut IVT, anti-PPARg (DBD mutation: PPARg1 K132A/R137A, NR concentration 270 nM)
In short: as §1

[15] = tested on: PPARg homodimer (NR concentration 180 nM)
In short: as §1

[16] = tested on: PXR:RXRa (NR concentration 270 nM, RXRa partner concentration 90 nM)
In short: as §1

[17] = tested on: PXR homodimer (NR concentration 270 nM)
In short: as §1

[18] = tested on: RARa:RXR (NR concentration 270 nM, RXRa partner concentration 90 nM)
In short: as §1

[19] = tested on: RARa homodimer (NR concentration 270 nM)
In short: as §1

[20] = tested on: RARb:RXRa (NR concentration 270 nM, RXRa partner concentration 90 nM)
In short: as §1

Sequence | PBM binding z-score [1] | PBM binding z-score [2] | PBM binding z-score [3] | PBM binding z-score [4] | PBM binding z-score [5] | PBM binding z-score [6] | PBM binding z-score [7] | PBM binding z-score [8] | PBM binding z-score [9] | PBM binding z-score [10] | PBM binding z-score [11] | PBM binding z-score [12] | PBM binding z-score [13] | PBM binding z-score [14] | PBM binding z-score [15] | PBM binding z-score [16] | PBM binding z-score [17] | PBM binding z-score [18] | PBM binding z-score [19] | PBM binding z-score [20]
GCTAGTTCGTCAGTAAAAGGTCACACACCGGTCG | 3.31 | 4.47 | 4.75 | 4.05 | 0.683 | 4.56 | 1.96 | 3.56 | 1.55 | 3.22 | 0.269 | 1.84 | 0.221 | 0.516 | 5.83 | 5.56 | 1.64 | 6.4 | 3.07 | 4.08
CGTCCAAGGTCAGCAGGTTAGTGAAAGCGACGTG | 4.92 | 3.23 | -0.206 | 2.36 | -0.346 | 4.15 | 2.77 | 3.33 | 0.363 | 1.88 | 2.23 | 2.41 | -0.261 | -0.686 | 3.19 | 2.75 | 0.49 | 3.24 | 0.634 | 4.85
CTACCAAGGCGAACAAGGTCGTTGATTACTATTC | 0.285 | 0.164 | 0.0479 | 0.521 | -0.798 | 0.658 | 0.0767 | 0.292 | -0.118 | -0.247 | 0.161 | -0.119 | -0.0454 | 0.0113 | 0.33 | 1.25 | 0.453 | 1.16 | 0.111 | 0.395
TAGCCTAGGTCAGATCGGGCCAGTAAACGCTATA | 2.02 | 1.16 | -0.524 | 0.637 | -0.2 | 1.5 | 0.341 | 0.516 | -0.817 | -0.377 | 0.412 | 1.24 | -0.563 | -0.294 | -0.374 | 1.12 | -0.666 | 0.814 | -1.71 | 2.85
TTACCAAGGTGAAGATCGTTGATCCCTCTGTAGA | 0.339 | 0.08 | -0.422 | 0.141 | -0.815 | 1.14 | 0.457 | 0.958 | 0.156 | 0.575 | 1.37 | 1.92 | 0.401 | 0.0725 | 0.177 | 0.123 | -0.895 | 0.533 | -0.66 | 1.26
AGAATGAGGTTATACGTAGATCAAGGAAGAAAGT | 2.5 | 2.22 | 0.0848 | 1.72 | 0.172 | 3.25 | 2.25 | 2.12 | 0.826 | 1.62 | 4.05 | 2.17 | 1.37 | 0.946 | 1.39 | 1.25 | 0.179 | 1.97 | 0.408 | 1.58
CATACAAGGTCAGCTAGGCCAGAGTAGGGACGGC | 5.48 | 4.64 | 0.878 | 2.65 | 0.921 | 4.45 | 3.65 | 3.36 | 0.947 | 2.45 | 2.49 | 3.08 | 1.69 | 1.12 | 2.33 | 2.51 | 0.612 | 3.43 | 1.39 | 4.89
TCGATTAGTTGATTAGGGCAACCGAAACAGCGGA | -1.31 | -0.186 | -0.313 | 0.118 | -0.308 | 0.322 | 0.147 | 1.25 | 2.88 | 2.19 | 1.68 | 1.02 | -0.465 | 0.363 | 0.609 | 0.11 | -0.141 | 0.208 | 0.0713 | 0.744
TCATATAGGTAAAAGGTGAAAGCCGGTGTGGTAA | 1.71 | 2.07 | 0.0111 | 1.77 | -0.0293 | 5.73 | 8.8 | 8.59 | 8.83 | 9.1 | 5.44 | 4.98 | 0.678 | 1.17 | 1.42 | 1.58 | 0.293 | 2.92 | 0.942 | 1.95
ATTTGTAGGTTAAGGGTCATTCAGGTTGGTTCGC | 5.48 | 5.5 | 4.38 | 4.97 | 2.76 | 6.21 | 11.5 | 9.95 | 11.8 | 12.1 | 6.4 | 7.15 | 4.62 | 2.85 | 7.55 | 5.87 | 3.82 | 6.91 | 4.5 | 3.9
GATAGAGGGTCAAGGCCAGAGTACGCGTATTGAT | 5.49 | 3.11 | -0.2 | 2.76 | -0.344 | 4.99 | 4.72 | 4.24 | 1.61 | 4.04 | 2.88 | 3.71 | 0.404 | 0.208 | 1.98 | 2.84 | 0.414 | 3.34 | 0.0585 | 4.12
TCTGCTAAGTCAGTTGGTCAGCTAACGAGCTGCC | -0.309 | -0.429 | -0.729 | -0.89 | -0.474 | -0.235 | -1.04 | 0.263 | 1.09 | 0.712 | 0.523 | 0.0659 | -0.684 | -0.363 | -1.05 | -0.607 | -0.707 | -0.273 | -1.36 | 0.0945
TCTTATAGGTAATACAGGTGAAAGTCGGCATCTA | 1.18 | 1.45 | 0.636 | 1.17 | 0.858 | 2.06 | 1.26 | 2.8 | 3.97 | 3.16 | 4.02 | 3.44 | 1.76 | 1.72 | 1.19 | 0.981 | 0.463 | 1.37 | 1.47 | 0.816
ATCTCTAGCTAAGACTCAGTTCAGTGAAGAACGC | 0.167 | 0.272 | 0.317 | -0.057 | 0.629 | -0.233 | -0.0864 | -0.493 | -0.13 | -0.144 | -0.0797 | 0.0403 | 0.405 | 0.581 | 0.595 | 0.728 | 1.14 | 0.508 | 0.699 | 0.0718
